Source: PubChem (National Center for Advancing Translational Sciences (NCATS))
The list is not random: actives were taken first. Their share in the collection is about 6.2%.
VP16 counter = inhibits Gal4-VP16 luciferase reporter, ROR gamma counter-screen; Drosophila S2 Gal4-VP16 UAS-luciferase, luminescence, 20 h; Potency, µM (highest dose often 53.6 µM), usual class: inhibitors; AID 2546; actives 3.5% (n = 310,000);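 note: Gal4-VP16 expression switched on by copper sulfate through the metallothionein promoter; nearly all actives have a fitted effect of over 50% in size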
Luc counter = counter-screen: inhibitors of Kinase-Glo firefly luciferase | Q27757 | Kinase-Glo luciferase, ATP luminescence, 8 min | Potency, µM (highest dose often 38.3 µM), hits mostly inhibitors | actives 0.28% (n = 200,000) | AID 1379; note: nearly all actives have a fitted effect of over 60% in size
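Light output from Kinase-Glo luciferase with luciferin and 10 uM ATP in 50 mM imidazole pH 7.2, KCl, MgCl2, Tween 20, BSA; compound pin-delivered, 8-min ambient incubation, then luminescence read.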
RORgamma inh = blocks mouse ROR gamma transcriptional activity; P51450; Drosophila S2 Gal4-RORgamma UAS-luciferase reporter, 20 h; Potency, µM (top dose mostly 53.6 µM), actives largely listed as inhibitors; actives 5.4% (n = 310,000); AID 2551; note: nearly all actives have a fitted effect of over 60% in size
Target sequence (P51450 whole entry, looked up, the tested form may be a part): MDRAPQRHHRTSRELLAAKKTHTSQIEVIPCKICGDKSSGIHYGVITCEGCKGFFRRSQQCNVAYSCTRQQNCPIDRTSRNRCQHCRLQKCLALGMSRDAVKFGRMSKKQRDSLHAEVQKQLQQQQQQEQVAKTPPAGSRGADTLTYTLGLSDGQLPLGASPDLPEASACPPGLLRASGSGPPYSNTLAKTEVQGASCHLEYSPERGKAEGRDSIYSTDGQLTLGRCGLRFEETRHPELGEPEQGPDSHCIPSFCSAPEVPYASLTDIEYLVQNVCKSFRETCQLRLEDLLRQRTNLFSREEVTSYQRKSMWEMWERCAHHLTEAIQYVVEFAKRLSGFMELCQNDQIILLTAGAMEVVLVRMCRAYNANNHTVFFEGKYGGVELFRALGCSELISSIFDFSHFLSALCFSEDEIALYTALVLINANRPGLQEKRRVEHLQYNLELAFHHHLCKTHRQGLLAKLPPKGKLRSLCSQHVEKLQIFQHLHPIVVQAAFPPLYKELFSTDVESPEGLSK
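Drosophila S2 cells stably expressing Gal4-DBD/mouse RORγ fusion under metallothionein promoter plus UAS-luciferase; compound 1 h, then 700 uM CuSO4 induction for 20 h at ambient temperature; inhibition read as reduced luminescence.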
Large screens that a line does not name were inactive. Calls come from the whole dose curve; as a rule, active = well fitted curve in the direction sought with a large enough effect; inconclusive = small, poorly fitted or top-dose-only effect, or another doubt; inactive = no such curve, though single readings can be large; an effect the other way counts as inactive or inconclusive.

c1ccc(CN2CCN(C(c3ccccc3)c3ccccc3)CC2)cc1	none (no result: Luc counter)
CCC(C)(C)c1nnc(NC(=O)c2cccc([N+](=O)[O-])c2)s1	VP16 counter inconclusive, RORgamma inh 13µM
CCCn1c(C)nc2c(NCCN(C(C)C)C(C)C)nc(C)nc21	none
Cc1noc(C)c1C(=O)N1CCC[C@@]2(CCN(c3ccccc3)C2)C1	none
CC(Oc1ccc(F)cc1)C(O)CCN(C)C (stereo not given)	none
OCCN(CCO)c1ccc(C(c2ccccc2Cl)c2ccc(N(CCO)CCO)cc2Cl)c(Cl)c1	VP16 counter inconclusive, RORgamma inh 14µM (no result: Luc counter)
OC(COc1cccc2ccccc12)CN1CCN(c2ccccc2Cl)CC1 (stereo not given)	none (no result: Luc counter)
CCCn1c(C(CO)Nc2nc(C)cs2)nc2ccccc21 (stereo not given)	none (no result: Luc counter)
O=C(CCCN1C(=O)C(c2ccccc2)Oc2cccnc21)Nc1cccc(F)c1 (stereo not given)	none (no result: Luc counter)
CCn1c(SCC(=O)Nc2ccc(Cl)cc2)nc2nc3c(cc2c1=O)CCCC3	VP16 counter 12.6µM, RORgamma inh 14.1µM
Cc1nn(Cc2ccc(C(=O)N3CCN(C(=O)c4ccco4)CC3)o2)c(C)c1[N+](=O)[O-]	none (no result: Luc counter)
CCn1c(C)nc2cc(C#N)ccc21	RORgamma inh inconclusive
COc1ccc(C(=O)N/N=C/c2ccc(OC)c(COc3ccccc3)c2)cc1	none (no result: Luc counter)
O=C(/C=C\Nc1ccc2c(c1)OCO2)c1ccccn1	VP16 counter 2.2µM, Luc counter 14µM, RORgamma inh 1.1µM
Nc1c(C(=O)Nc2ccc(Cl)c(C(=O)O)c2)sc2nc3c(cc12)CCCC3	RORgamma inh inconclusive (no result: Luc counter)
Cc1ccc2nc(N(CCN(C)C)C(=O)c3ccc4c(c3)OCCO4)sc2c1	none (no result: Luc counter)
c1ccc(-c2nn3c(Cn4cnc5ccccc54)nnc3s2)cc1	RORgamma inh 0.0708µM
NC(=O)COC(=O)CNC(=O)c1sc2ccccc2c1Cl	none
COc1ccc(-c2nn(-c3ccccc3)cc2/C=N/NC(=O)c2ccc3c(c2)OCO3)cc1	RORgamma inh 2.51µM
CN(C)c1ccc(-c2cncnc2NCc2ccccc2)cc1	RORgamma inh inconclusive
CCOC(=O)C1=C(C)Nc2ncnn2C1/C=C/c1ccccc1 (stereo not given)	none
COc1ccc(-c2cc(CCCC(=O)NCCc3cc(OC)ccc3OC)no2)cc1	none
Cc1cccc(NC(=O)CSc2cc(C)c(C#N)c3nc4ccccc4n23)c1	VP16 counter inconclusive, RORgamma inh 0.794µM (no result: Luc counter)
C=CCn1c(SCC(=O)O)nnc1-c1ccc(C(C)(C)C)cc1	VP16 counter inconclusive, RORgamma inh 14.1µM
Cc1ccc(NC(=O)/C=C/c2ccc([N+](=O)[O-])s2)cc1	VP16 counter inconclusive, RORgamma inh inconclusive
CCNC(=S)NNC(=O)c1csc(CC)c1	RORgamma inh 4.5µM
N#CCN1C(=O)C2CCCN2c2ccc(S(=O)(=O)N3CCOCC3)cc21 (stereo not given)	none
COc1ccc(-c2csc(NCc3ccco3)n2)cc1C	RORgamma inh inconclusive
O=C(CSCc1c(F)cccc1Cl)NCCc1ccccc1	none (no result: Luc counter)
CC(C)Oc1cccc(C(=O)NC(=S)NCc2cccnc2)c1	VP16 counter inconclusive, RORgamma inh inconclusive
CC1CCc2c(sc(Nc3nc4c(F)cccc4s3)c2C(N)=O)C1 (stereo not given)	VP16 counter 5µM, RORgamma inh 5.6µM
O=C(Nc1cccc(-c2ccc(N3CCCCC3)nn2)c1)C(F)(F)F	VP16 counter 10µM, RORgamma inh 6.3µM (no result: Luc counter)
O=C1Nc2cc(C(=O)NCCCN3CCCC3)ccc2S/C1=C\c1ccccc1	none (no result: Luc counter)
Cc1ccc[n+](/C(=C\C(=C=[N-])C#N)C(=O)c2ccc(Cl)cc2)c1	VP16 counter inconclusive, RORgamma inh 18µM
O=C(NC(Nc1ncc(S(=O)(=O)c2ccc([N+](=O)[O-])cc2)s1)(C(F)(F)F)C(F)(F)F)c1ccc(Cl)cc1	VP16 counter 11µM, RORgamma inh inconclusive
CC(=O)Nc1nc(=O)c2ccccc2s1	VP16 counter inconclusive, RORgamma inh inconclusive
Cc1nc2ncnn2c(C)c1CCC(=O)NCCCN1CCN(c2cccc(Cl)c2)CC1	none (no result: VP16 counter)
CNc1nc(Cl)nc2c1ncn2CC(COC(=O)C(C)(C)C)COC(=O)C(C)(C)C	none (no result: Luc counter)
Cn1nnnc1Sc1ncnc2scc(-c3ccc(F)cc3)c12	RORgamma inh 10µM
O=C(Nc1ccc(S(=O)(=O)N2CCCC2)cc1)C1CCCN1C(=O)c1cccs1 (stereo not given)	none (no result: Luc counter)
COc1cc2nc(CN(C)Cc3ccc(OC)c(OC)c3OC)[nH]c(=O)c2cc1OC	none
C=CCN1C(=S)N[C@@H]2CS(=O)(=O)C[C@@H]21	none (no result: Luc counter)
CS(=O)Cc1cc(Sc2ccccc2)nc(-c2ccncc2)n1 (stereo not given)	RORgamma inh inconclusive
Cc1c(Cl)cccc1NC(=S)NCCCN(C)C	none
COc1cccc(-n2nc(C(N)=O)c(O)cc2=O)c1	none
Cc1nc(N)sc1N=Nc1ccccc1C(F)(F)F	RORgamma inh inconclusive (no result: Luc counter)
Cc1nc([N+](=O)[O-])cn1CC(=O)c1ccc(Cl)cc1	none (no result: Luc counter)
FC(F)(F)c1cc(NC2CCCCC2)ccn1	RORgamma inh inconclusive (no result: Luc counter)
COCCNC(=O)c1cccc(OC2CCN(Cc3ccc(F)cc3OC)CC2)c1	none (no result: Luc counter)
Oc1ccc2ccccc2c1N=Nc1ccccn1	VP16 counter inconclusive, RORgamma inh 0.28µM
NC(=S)Cc1nc2n(n1)Cc1ccccc1-2	none
Cc1cc(C)c(NC(=S)N(CCN2CCCCC2)Cc2ccco2)c(C)c1	RORgamma inh 10µM
Cc1ccc(C)c(N2CCN(CCCNC(=O)Cn3c(=O)c4cccn4c4cccnc43)CC2)c1	none (no result: Luc counter)
O=C(Nc1nc(NC(=O)c2ccco2)n(-c2ccccc2)n1)c1ccccc1	VP16 counter 1.3µM, RORgamma inh 0.89µM
Cc1cc(C)nc(N=Nc2c(O)n(Cc3ccc(Cl)cc3)c3ccccc23)n1	VP16 counter 3.5µM, RORgamma inh 5.6µM
CCCNC(=O)c1ccc(CN2CCc3ccccc3C2)cc1	none
COc1cc(C(=O)NC2CCCNC2)cc(OC)c1OC (stereo not given)	none (no result: Luc counter)
C=CCS/C(N)=N\N=C\c1c(O)ccc2ccccc12	VP16 counter 3.2µM, RORgamma inh 0.5µM (no result: Luc counter)
N=c1c(C(=O)NCc2ccccc2)cc2c(=O)n3ccccc3nc2n1Cc1ccco1	VP16 counter inconclusive, RORgamma inh inconclusive
COc1cc(/C=N/NC(=O)C23CC4CC(CC(C4)C2)C3)cc(Br)c1O	none
COc1cc(/C=C2\SC(c3ccc(C)cc3)=NC2=O)cc(OC)c1O	RORgamma inh inconclusive
COC(=O)N1CCC[C@@]2(CCN(c3ccncc3)C2)C1	none
NNC(=O)C(=O)Nc1ccc(O)cc1	none (no result: Luc counter)
CC1(C)SC(=S)N(/N=C/c2ccccc2)C1N(O)C(=O)Nc1ccc([N+](=O)[O-])cc1 (stereo not given)	VP16 counter 3.5µM, RORgamma inh inconclusive
O=C(Nc1cc(C(F)(F)F)ccc1Cl)c1ccncc1	none
COc1cc(N2Cc3ccccc3C2)ccc1C=O	VP16 counter 0.4µM, RORgamma inh 0.35µM (no result: Luc counter)
CCOC(=O)c1c(-c2ccccc2)csc1NC(=O)c1cc(S(=O)(=O)N2CCOCC2)ccc1C	none
CS(=O)(=O)/C(C#N)=C\c1cnc(S(=O)(=O)c2ccccc2)s1	VP16 counter 7.9µM, RORgamma inh 10µM (no result: Luc counter)
CCOc1ccc(-c2nnc(-c3cccs3)o2)cc1	VP16 counter inconclusive, RORgamma inh 11.2µM
CCCCCCCc1n[nH]c(=S)n1Cc1ccccc1	VP16 counter inconclusive, RORgamma inh 1.3µM (no result: Luc counter)
COc1ccc(OCC(=O)NNC(=S)NC(=O)C2CCCCC2)cc1	RORgamma inh 14.1µM (no result: Luc counter)
CC(=O)NCCc1nc2ccccc2n1Cc1ccc(Cl)cc1	none
